Bioassay records deposited in PubChem BioAssay by National Center for Advancing Translational Sciences (NCATS).
HT1080NT lethal = kills 2HG-producing HT-1080-NT fibrosarcoma cells. HT-1080-NT fibrosarcoma viability, CellTiter-Glo ATP luminescence, 48 h. Potency, µM (top dose mostly 46.1 µM), without a hit: at the highest dose activity, negative = less viability, hits mostly cytotoxic. 360,000 compounds, 1.6% hits. AID 686970;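 note: NT is the 2HG producing partner of a matched IDH1 knockdown line; potency is the fitted concentration of half-maximal effect; 0% = DMSO-treated cells and -100% = media-only wells without cells; nearly all actives have a fitted effect of over 55% in size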
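Viability by CellTiter-Glo luminescence after 48 h compound exposure at 37C of HT-1080-NT cells (750/well, RPMI, 5% FBS). % activity scaled between DMSO wells and medium-only wells, then curve-fitted and categorized by curve class.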
DT40 TDP1 CPT = growth inhibition of DT40 Tdp1-/-;hTDP1 cells with camptothecin (screen for TDP1 inhibitors). chicken DT40 Tdp1-/-;hTDP1 cells + 20 nM CPT, ATP luminescence, 48 h. Potency, µM (top dose mostly 46.2 µM), for the others: top-dose activity change, negative = growth inhibition, most hits filed as inhibitors. 420,000 compounds, 12% hits; note: potency is the fitted concentration of half-maximal effect; nearly all actives have a fitted effect of over 55% in size
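Chicken DT40 Tdp1-/- cells stably complemented with human TDP1 were seeded at 400 cells/well in medium containing 20 nM camptothecin, exposed to pin-transferred compounds, and grown at 37 °C for at least 48 hr. Viability was read as ATP luminescence.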
DT40 TDP1 no CPT = qHTS for Inhibitors of human tyrosyl-DNA phosphodiesterase 1 (TDP1): qHTS in cells in absence of CPT. DT40 Tdp1-/- hTDP1 cells, no CPT, ATP luminescence, 48 h. Potency, µM (titrated, usually from 46.2 µM), without a hit: at the top dose activity change, negative = growth inhibition, hits mostly inhibitors. 420,000 compounds, 15% hits; note: potency is the fitted concentration of half-maximal effect; nearly all actives have a fitted effect of over 55% in size
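Seeded 400 DT40-hTDP1 cells/well (vehicle DMSO, no 20 nM CPT); pinned compounds; ≥48 hr at 37 °C; CellTiter-Glo luminescence as viability measure.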
HT1080 IDH1KD tx = kills HT-1080 cells with IDH1 knockdown | 360,000 compounds, 2% hits | Potency, µM (series often up to 46.1 µM), for the others: top-dose activity, negative = toxicity, usual class: cytotoxic | HT-1080 IDH1 knockdown viability, ATP luminescence, 48 h;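 note: potency is the fitted concentration of half-maximal effect; 0% = DMSO wells and -100% = cell-free medium wells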
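IDH1KD HT-1080 cells, 750/well, RPMI + 5% FBS; compound pinned after 2 h settling; 48 h, 37 °C; CellTiter-Glo luminescence; % activity normalised to DMSO and no-cell wells; curves fitted, classed by r2 and efficacy.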
IL1B secr inh = blocks inflammasome-driven IL-1 beta release | THP-1 LPS/ATP IL-1B secretion, AlphaLISA, 16 h; hits give low values | activity change, % at 57.5 µM | AID 743279 | 360,000 compounds, 4.7% hits; in the data active = activity change below about -50%; inconclusive = mostly about -30% to -49%
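Secreted IL-1B measured by AlphaLISA bead assay after 16 h compound exposure of THP-1 cells; compounds (final up to 57.5 uM) added 1 h before LPS (250 ng/mL) and ATP (1.25 mM) stimulation; lower signal means less secretion.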
ALOX12 inh = blocks human arachidonate 12S-lipoxygenase. P18054. purified 12hLO, xylenol orange hydroperoxide absorbance. Potency, µM (doses to about 108 µM), without a hit: at the highest dose activity change, negative = inhibition, hits mostly inhibitors. 580,000 compounds, 1.1% hits. AID 1671190; note: potency is the fitted concentration of half-maximal effect
Target sequence (P18054 whole entry, looked up): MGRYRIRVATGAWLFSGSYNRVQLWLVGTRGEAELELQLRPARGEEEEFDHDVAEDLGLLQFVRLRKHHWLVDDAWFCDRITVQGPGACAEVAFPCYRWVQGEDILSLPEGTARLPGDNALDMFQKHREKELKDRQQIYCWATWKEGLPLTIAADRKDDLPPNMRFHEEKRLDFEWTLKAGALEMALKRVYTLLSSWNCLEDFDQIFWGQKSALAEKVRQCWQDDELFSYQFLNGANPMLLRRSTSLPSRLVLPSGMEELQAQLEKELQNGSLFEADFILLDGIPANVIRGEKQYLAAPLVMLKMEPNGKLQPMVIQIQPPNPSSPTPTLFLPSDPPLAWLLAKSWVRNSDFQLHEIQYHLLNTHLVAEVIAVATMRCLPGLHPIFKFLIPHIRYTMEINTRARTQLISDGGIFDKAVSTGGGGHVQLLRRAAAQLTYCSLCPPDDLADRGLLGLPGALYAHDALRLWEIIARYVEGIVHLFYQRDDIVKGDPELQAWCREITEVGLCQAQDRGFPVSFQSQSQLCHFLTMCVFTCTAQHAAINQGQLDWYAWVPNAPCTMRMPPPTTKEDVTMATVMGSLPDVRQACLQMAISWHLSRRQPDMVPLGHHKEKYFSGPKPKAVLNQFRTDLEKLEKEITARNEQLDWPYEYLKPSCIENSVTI
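Purified human 12hLO at 150 nM in 25 mM Hepes, 0.01% Triton X-100, pH 7.0, preincubated 15 min at room temperature with compound. Reaction started with 40 uM arachidonic acid, 30 min at room temperature. Hydroperoxide measured by Fe-xylenol orange, 573/405 nm absorbance ratio.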
Numbers without * were called inactive; i = inactive; ? = inconclusive; · = no result given; [ ] = another dose, or the depositor's remark. Only a selection was taken, and hits are over-represented in it overall. Unless noted, calls come from the whole dose curve; as a rule, active = well fitted curve in the direction sought with a large enough effect; inconclusive = small, poorly fitted or top-dose-only effect, or another doubt; inactive = no such curve, though single readings can be large; an effect the other way counts as inactive or inconclusive. Unless noted, % is set by controls: 0 for no effect and ±100 for the full control effect.

SMILES | HT1080NT lethal | DT40 TDP1 CPT | DT40 TDP1 no CPT | HT1080 IDH1KD tx | IL1B secr inh | ALOX12 inh
Brc1cccc(CNc2nc3ccccc3n2CCN2CCOCC2)c1 | -17.9% | ? | 11.6µM* | -20.9% | -12.3 | -6.3%
CNC(=S)N1N=C(c2ccc(C)cc2)CC1c1cc(OC)ccc1OC (centres undefined) | ? | ? | 9.2µM* | 20.6µM* | 0.0 | -12.5%
Cc1cc(-n2c(C)cc(C(=O)CSc3ncnc4ccccc34)c2C)no1 | -26.8% | 1.84µM* | 1.16µM* | ? | -13.0 | 14.8%
O=[N+]([O-])c1cccc(-c2c(-c3ccccc3)ncc3ccc(F)cc23)c1 | 13.3% | 9.2µM* | 8.2µM* | -21.6% | 21.1 | -24.0%
Cc1ccccc1S(=O)Cc1ccc(C(=O)NCc2ccccc2Cl)o1 (centres undefined) | · | 20.6µM* | ? | · | · | -18.4%
Cc1noc2ncnc(SCc3ccc(C(F)(F)F)cc3)c12 | 0.2% | ? | 16.4µM* | -13.2% | ? | 87.6%
CCOc1ccc(NC(=O)c2cc3c(-c4ccccc4F)nn(C)c3s2)cc1 | · | ? | -9.8% | · | · | ?
Cn1c(=O)oc2cc(S(=O)(=O)CCC(=O)N3CCN(c4cccc(Cl)c4)CC3)ccc21 | · | 18.4µM* | 11.6µM* | · | · | -11.5%
Cc1cc(C)cc(-n2cccc2/C=C2/C(=N)N3C(=NC2=O)SN=C3S(C)(=O)=O)c1 | 18.4µM* | 0.5% | -4.8% | -16.8% | 27.7 | ?
COc1ccc(CCNC(=O)Nc2nc(C(N)C3CCCCC3)cs2)cc1OC (centres undefined) | ? | ? | ? | ? | -52.3* | 18.4%
COc1ccccc1-c1n[nH]c(=S)n1Cc1ccccc1 | -21.8% | -10.3% | -10.5% | -9.1% | 17.8 | 28.2µM*
O=S(=O)(NC1CCSc2c(F)cccc21)c1ccc(F)cc1 (centres undefined) | · | · | · | · | · | -4.8%
CC(=O)N1CCSc2ccc(S(=O)(=O)NCCc3cccc(C)c3)cc21 | -16.8% | 20.6µM* | 10.3µM* | -14.6% | -80.0* | -15.4%
CCc1n[nH]c2c1/C(=N\O)CC(c1ccccc1)C2 (centres undefined) | 1.6% | ? | 23.1µM* | 3.7% | -3.4 | 0.0%
Cc1ccnc(NC(=O)c2cc(-c3ccc(Cl)s3)nc3ccccc23)c1 | -20.5% | 10.3µM* | 18.4µM* | -3.1% | 10.6 | -26.7%
CCc1cc(=O)oc2cc(OS(=O)(=O)c3sc(C(=O)OC)c(C)c3C(=O)OC)ccc12 | · | · | · | · | · | 42.9%
Cc1ccc(N(C(=O)c2nsc(Cl)c2Cl)C(C(=O)NC2CCCC2)c2ccc(O)cc2)cc1C (centres undefined) | ? | ? | ? | -28.7% | -65.0* | -12.5%
C/C(=N\O)C(=O)NCc1ccccn1 | 10.7% | -11.0% | -3.9% | 9.4% | 16.8 | 13.4%
CC(C)CC(=O)NC(Nc1ccccc1F)C(Cl)(Cl)Cl (centres undefined) | -1.2% | ? | ? | 3.4% | -5.8 | i
COc1cc(OC)cc(N(C(=O)c2ccco2)C(C(=O)NC2CCCC2)c2ccc(N(C)C)cc2)c1 (centres undefined) | -12.9% | ? | ? | -1.7% | -2.8 | 483.3%
COc1cc(-c2nnc(SCc3cc(=O)oc4cc(O)c(O)cc34)o2)cc(OC)c1OC | -2.8% | -1.3% | -12.6% | ? | 71.7 | ?
CCOC(=O)[C@H]1[C@H]2COc3ccc(Br)cc3[C@@H]2N2C(=O)CN(Cc3ccc(C)cc3)C(=O)[C@@]12C | -6.1% | ? | ? | 1.8% | -22.6 | -13.5%
CC(C)=CC(=O)Nc1cccc(S(=O)(=O)NC2=NCCCCC2)c1 | 11.7% | -7.6% | -11.0% | 2.3% | -3.4 | 12.1%
COc1ccc(/C=C2/SC(=O)N(CC(=O)Nc3cc(C)on3)C2=O)cc1OC | 2.8% | 0.0% | -1.0% | 4.2% | 0.3 | -19.1%
Cc1ccc(NC(=O)c2cnn(-c3ccccc3)c2NC(=O)c2ccco2)cc1 | 1.2% | 13µM* | ? | 13.7% | -17.0 | 0.9%
SMILES | HT1080NT lethal | DT40 TDP1 CPT | DT40 TDP1 no CPT | HT1080 IDH1KD tx | IL1B secr inh | ALOX12 inh
O=C(Nc1cc(-c2cccc(Cl)c2)nn1-c1ccccc1)c1ccccc1F | · | 16.4µM* | ? | · | · | -1.7%
CN1CCN(c2nc(-c3ccc(C(C)(C)C)cc3)nc3ccccc23)CC1 | -15.0% | ? | 20.6µM* | -15.2% | -15.7 | 31.6µM*
CC(=O)NNC(=S)Nc1ccccc1Cl | · | · | · | · | · | 13.7%
CCCCn1cc(S(=O)(=O)c2ccc(Cl)cc2)c(=O)c2cc(F)c(N3CCCCC3)cc21 | · | 11.6µM* | 11.6µM* | · | · | -7.1%
O=C(O)CC12CC3CC(C1)CC(O[N+](=O)[O-])(C3)C2 | · | · | · | · | · | -18.0%
S=c1[nH]c(-c2ccccc2)cn1-c1ccccc1 | -0.4% | 7.8% | 2.7% | 16.2% | -11.7 | ?
CCOC(=O)c1cnc2c(OC)cccc2c1N1CC(C)CC(C)C1 (centres undefined) | 0.7% | 11.6µM* | 7.31µM* | -0.2% | 45.2 | 0.0%
Cc1ccc(-n2nc3c(N4CCC(C(=O)NCc5ccccc5C)CC4)nnc(C)c3c2C)cc1 | 7.31µM* | 13µM* | ? | 8.2µM* | -92.2* | ·
C=CCNc1nc(Nc2ccc(OC)cc2OC)nc(OCC)n1 | -6.4% | 16.4µM* | ? | -17.8% | 5.7 | 0.0%[57.4 µM]
COc1cc([N+](=O)[O-])cc(/C=N\NC(=O)C2COc3ccccc3O2)c1O (centres undefined) | ? | ? | ? | 18.4µM* | 122.3 | -13.4%
O=C1CC(c2noc(-c3cc(F)ccc3F)n2)CN1c1ccc(Cl)cc1 (centres undefined) | · | · | · | · | · | -10.1%
O=C(c1ccco1)N1CCN(C(=O)C(Sc2ccccc2)c2ccccc2)CC1 (centres undefined) | -17.4% | 16.4µM* | ? | -13.9% | -3.4 | -19.1%
O=C(CSc1nnc(-c2c[nH]c3ccccc23)o1)N1CCCCC1 | -12.9% | -28.5% | ? | -24.2% | -10.8 | 1.6%
CN1CCC(OC2CCN(C(=O)c3ccc(Br)o3)CC2)CC1 | · | · | · | · | · | 50.4%
CCOc1ccc(CN2CCCC(CO)(Cc3ccc(F)cc3)C2)cc1 (centres undefined) | ? | -25.7% | ? | ? | ? | 0.0%
COC(=O)COc1c(Br)cc(/C=C2/NC(=O)NC2=O)cc1Br | · | · | · | · | · | 34.4%
O=C(O)/C=C/c1cc(Br)c(-c2ccc(Cl)cc2Cl)o1 | · | · | · | · | · | 39.8µM*
COc1ccc(CNC(=S)Nc2cc(C)ccc2C)cc1 | 4.9% | ? | 18.4µM* | 2.6% | 8.3 | ?
CCc1nc2ccc(C(=O)NCCCn3ccnc3)cn2c1N(CC)Cc1cccc(Br)c1 | ? | ? | ? | ? | -14.0 | -3.0%
